Values without a mark were called inactive. Activity calls are given as the source filed them.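 How the source made its calls: active means mean inhibition above 46.68%, the untreated control wells mean plus 3 SD; inactive means the rest.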
Target: Nuclear receptor coactivator 1 (Homo sapiens) (UniProt Q15788)
Assay: SRC1 coactivator transcriptional activity inhibitors, confirmation, cell-based, luminescence, quadruplicate (AID 588820);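 further: 0% = DMSO wells and 100% = gossypol 36 µM treated wells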
Conditions: HEK293 GAL4-SRC1 luciferase reporter, at 3.6 µM, stronger effect = higher value

Chain of Nuclear receptor coactivator 1 (Homo sapiens) (Q15788 whole entry, looked up): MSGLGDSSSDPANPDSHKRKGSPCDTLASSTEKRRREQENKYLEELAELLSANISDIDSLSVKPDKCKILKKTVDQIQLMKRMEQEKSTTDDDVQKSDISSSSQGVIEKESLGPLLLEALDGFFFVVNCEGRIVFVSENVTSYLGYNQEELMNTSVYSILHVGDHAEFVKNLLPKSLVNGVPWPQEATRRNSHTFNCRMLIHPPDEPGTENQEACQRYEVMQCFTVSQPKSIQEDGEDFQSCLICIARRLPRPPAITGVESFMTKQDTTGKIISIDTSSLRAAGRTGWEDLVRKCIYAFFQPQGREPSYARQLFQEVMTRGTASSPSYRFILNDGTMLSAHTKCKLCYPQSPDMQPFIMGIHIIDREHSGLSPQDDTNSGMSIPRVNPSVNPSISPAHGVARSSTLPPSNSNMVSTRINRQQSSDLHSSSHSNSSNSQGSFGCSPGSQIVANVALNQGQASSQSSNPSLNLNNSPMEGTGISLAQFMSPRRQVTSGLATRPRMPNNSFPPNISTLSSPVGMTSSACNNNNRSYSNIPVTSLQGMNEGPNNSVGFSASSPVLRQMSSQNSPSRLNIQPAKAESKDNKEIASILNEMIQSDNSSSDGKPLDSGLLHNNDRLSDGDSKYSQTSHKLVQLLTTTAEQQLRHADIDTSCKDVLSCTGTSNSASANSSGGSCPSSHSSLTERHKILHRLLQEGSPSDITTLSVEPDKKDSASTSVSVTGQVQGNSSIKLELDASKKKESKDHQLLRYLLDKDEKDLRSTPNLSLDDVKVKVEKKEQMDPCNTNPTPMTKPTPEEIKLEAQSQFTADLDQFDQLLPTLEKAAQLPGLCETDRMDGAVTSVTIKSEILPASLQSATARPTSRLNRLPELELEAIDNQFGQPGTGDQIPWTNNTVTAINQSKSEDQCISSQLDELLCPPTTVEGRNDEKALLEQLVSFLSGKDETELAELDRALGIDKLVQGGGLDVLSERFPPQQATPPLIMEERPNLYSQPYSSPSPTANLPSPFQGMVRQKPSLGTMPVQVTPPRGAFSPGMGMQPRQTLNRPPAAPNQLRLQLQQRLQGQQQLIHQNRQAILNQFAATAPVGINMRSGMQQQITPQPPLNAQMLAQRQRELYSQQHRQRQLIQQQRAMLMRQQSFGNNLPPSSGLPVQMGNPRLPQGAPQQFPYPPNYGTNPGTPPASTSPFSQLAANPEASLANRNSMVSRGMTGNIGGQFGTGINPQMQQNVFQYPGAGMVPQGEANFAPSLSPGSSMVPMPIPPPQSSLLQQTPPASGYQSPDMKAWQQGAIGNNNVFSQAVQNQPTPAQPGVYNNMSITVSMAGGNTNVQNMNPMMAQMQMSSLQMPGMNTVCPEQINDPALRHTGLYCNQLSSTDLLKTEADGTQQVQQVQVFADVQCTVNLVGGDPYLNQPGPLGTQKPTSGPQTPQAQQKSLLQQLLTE

| Compound | inhibition |
| --- | --- |
| COc1ccc(Cc2noc(CN3CCN(c4ccc(Cl)cn4)CC3)n2)cc1OC | 6.4% |
| CCN(CC)CCNC(=O)c1ccc2c(c1NCCO)C(=O)c1ccccc1C2=O | -19.2% |
| c1ccc(CNc2c3ccccc3nc3ccccc23)cc1 | 0.54% |
| Cc1sc(NC(=O)Cc2ccc3c(c2)OCO3)nc1-c1ccc2c(c1)CCN2C(=O)c1ccc(F)cc1 | 17.3% |
| Cc1cc2[nH]c3ccccc3c2c(C)n1 | -3.38% |
| COc1ccc(-n2ncc3c(N4CCCCC4)ncnc32)cc1 | -11.5% |
| CC(C)c1nc(NCCO)c(C#N)c2c1CCCC2 | 22.1% |
| Cc1csc(CNc2ncnc3ccc(-c4ccoc4)cc23)c1 | 48% (active) |
| CSc1ncnc2c1ncn2CC(=O)C1CCC2C3CCC4=CC(=O)CCC4(C)C3CCC12C (stereo not given) | -0.31% |
| CCN1CCN(c2ccc(Nc3ccnc4ccccc34)cc2)CC1 | 40.1% |
| Cc1ccc(-n2c(O)c(C=Nc3cc(C)on3)c3ccccc3c2=O)c(C)c1 | 44.8% |
| CCn1nc(C)c(CNC(=O)c2cc(COc3ccc(F)cc3Cl)on2)c1C | 8.35% |
| Cc1nc2ccc(NC(=O)c3ccc(Cl)c(S(=O)(=O)N(C)c4ccccc4)c3)cc2s1 | 3.35% |
| CC(=O)NC(C)c1cc(Cl)c2cccnc2c1O (stereo not given) | 10.6% |
| COc1cc2c(cc1OC)C(C)N(C(=O)c1cccc([N+](=O)[O-])c1)CC2 (stereo not given) | 17.3% |
| Cn1c(CC(=O)Nc2ccc(Cl)c(Cl)c2)nnc1SCC(=O)N1CCN(c2ccccc2)CC1 | 9.04% |
| CC(C)(C)OC(=O)NCC(=O)Oc1cc2oc(=O)cc(-c3ccccc3)c2cc1Cl | 21.3% |
| CCc1ccc(-c2cc(C(F)(F)F)n3nc(C(=O)Nc4cnn(Cc5ccc(C)cc5)c4)cc3n2)s1 | -3.69% |
| CCOc1cc(C(N)=O)cc(Br)c1OC | 29.3% |
| CCc1ccc2[nH]c3nc(N/N=C/c4cccc(O)c4)nnc3c2c1 | 22.6% |

| Compound | inhibition |
| --- | --- |
| Cc1cc(C(=O)COC(=O)c2cccc(NS(C)(=O)=O)c2)c(C)n1CC1CCCO1 (stereo not given) | -46.9% |
| O=C(Nc1c2ccccc2nc2ccccc12)C(Cl)(Cl)Cl | -35% |
| CC1CCc2c(sc(NC(=O)c3cccs3)c2C(=O)O)C1 (stereo not given) | 11.8% |
| CCCCNc1nc2c(c(=O)n(C)c(=O)n2C)n1Cc1cccc(OC)c1 | 16.8% |
| Cc1c2ccncc2cc2c1[nH]c1ccccc12 | 48.4% (active) |
| Cc1c(-c2ccccc2)oc2c(C(=O)N3CCN(c4ccc([N+](=O)[O-])cc4)CC3)cccc2c1=O | 45.9% |
| COC1C(CO)OC(n2c3c(Cl)cccc3c3c4c(c5c6cccc(Cl)c6[nH]c5c32)C(=O)NC4=O)C(O)C1O (stereo not given) | 23.4% |
| CN1CCN(c2ncnc3scc(-c4ccccc4Cl)c23)CC1 | 55.4% (active) |
| CC1CCN(Cc2c(C(=O)N/N=C/c3cc(Br)ccc3O)nnn2-c2nonc2N)CC1 | 84.8% (active) |
| CCc1nc(Cl)c(C#N)c2c1CCCC2 | 34.8% |
| O=C(C1CCC(CNS(=O)(=O)c2cccs2)CC1)N1CCN(c2ccc(Cl)cc2)CC1 (stereo not given) | 14.9% |
| COc1ccc(Nc2nc(N3CCCC3)nc3ccccc23)c(OC)c1 | 5.96% |
| CCOc1cc(/C=C2\CN(C)C/C(=C\c3ccc(O)c(OCC)c3)C2=O)ccc1O | -18.5% |
| O=C(Nc1cccc(Cl)c1)Nc1nnc(-c2ccncc2)s1 | 28.5% |
| Cc1ccc(S(=O)(=O)N2[C@@H](c3ccc(C(C)(C)C)cc3)C(C(=O)O)=CC[C@H]2c2ccc(Cl)cc2)cc1 | 28.7% |
| N#Cc1c2ccc(O)cc2n2ccccc12 | 42.8% |
| Oc1ccc(-c2n[nH]c(=S)n2-c2ccc3c(c2)OCCO3)c(O)c1 | 20.9% |
| CCSCCc1nnc(NC(=O)Nc2cccc(C(F)(F)F)c2)s1 | 45.9% |
| CCCCN(CCCC)c1ncnc2nc[nH]c12 | 36.2% |
| O=C(NCc1ccco1)c1ccc2c(c1)N(Cc1ccccc1)CCS2 | 3.44% |
